Test results from PubChem BioAssay AID1252 (The Scripps Research Institute Molecular Screening Center, 2008).
Some of the results follow. Active and inactive are the calls of the source.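 How the source made its calls: active means over 50% activation at some tested dose; inactive means under 50% activation at every tested dose.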

experiment: Hsp70 transcriptional activators, dose response, cell-based, HeLa, Hsp70 promoter luciferase, luminescence, triplicate (AID 1252); conditions: HeLa hsp70.1pr-luc reporter; series mostly up to 99 µM; activation: at the top concentration

activation, inactive:
O=C(/C=C/Sc1ncn[nH]1)c1ccc(Cl)cc1 3.8%, COCCn1c(C)cc(C(=O)CSc2nc3ccccc3c(=O)n2C(C)COC)c1C (centres undefined) -0.3%, COc1ccc(CS(=O)/C(Cl)=C(/Cl)C(=O)Nc2ccc(OC)nc2)cc1 (centres undefined) -0.5%, COc1ccc(NC(=O)/C(Cl)=C(/Cl)S(=O)Cc2ccc(C)cc2)cn1 (centres undefined) 1.6%
